# According to PubChem BioAssay (EPA / NIEHS):
# Several values for one entry are separate records, joined by “and”; a condition that tells them apart may be missing. Equal entries are not always repeated. The source holds several records for some structures; these can differ, active in one and inactive in another. Activity calls are given as the source filed them. The calls were made as follows: active = hit-call score of the fitted dose curve at least 0.9, where 1 is the maximum; inactive = score below 0.9.
# Experiments:
# [1] = read-out: urokinase Plasminogen Activator (uPA), PLAU (gene 5328); experiment: BSK_BF4T_uPA: BioMAP Diversity Plus: BF4T Assay for urokinase Plasminogen Activator (uPA) Biomarker Activity (AID 2284275); conditions: primary human bronchial epithelial cells with fibroblasts
# Summary of the method: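 Co-culture of human bronchial epithelial cells and dermal fibroblasts; uPA quantified by ELISA 24 hours after dosing, fitted relative to DMSO. Parallel SRB total-protein staining assessed overt cytotoxicity.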
# [2] = read-out: Matrix Metallopeptidase 9 (MMP9), MMP9 (gene 4318); experiment: BSK_BF4T_MMP9: BioMAP Diversity Plus: BF4T Assay for Matrix Metallopeptidase 9 (MMP9) Biomarker Activity (AID 2284276); conditions: primary human bronchial epithelial cells with fibroblasts
# Summary of the method: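 Co-culture of human bronchial epithelial cells and dermal fibroblasts dosed for 24 h; MMP-9 quantified by ELISA and fitted upward versus DMSO. Cytotoxicity monitored in parallel cultures by SRB total-protein staining at the biomarker time point.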
# [3] = read-out: Interleukin-8 (IL8), CXCL8 (gene 3576); experiment: BSK_IMphg_IL8: BioMAP Diversity Plus: IMphg Assay for Interleukin-8 (IL8) Biomarker Activity (AID 2284277); conditions: primary human endothelial cells with macrophages
# Summary of the method: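 Co-culture of human venular endothelial cells and macrophages exposed to chemicals for 24 h; IL-8 quantified by ELISA and compared against the DMSO baseline, with SRB total-protein staining in parallel cultures for cytotoxicity.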
# [4] = read-out: Intercellular Adhesion Molecule 1 (ICAM1), ICAM1 (gene 3383); experiment: BSK_BE3C_ICAM1: BioMAP Diversity Plus: BE3C Assay for Intercellular Adhesion Molecule 1 (ICAM1) Biomarker Activity (AID 2284278); conditions: primary human bronchial epithelial cells;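 as to outcome: cell-surface ICAM-1 protein level quantified by ELISA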
# Summary of the method: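 Measured by ELISA: ICAM-1 expressed by primary human bronchial epithelial cells 24 h after compound treatment, with upward-direction fitting versus DMSO vehicle.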
# [5] = read-out: Interferon-inducible T-cell alpha chemoattractant (ITAC), CXCL11 (gene 6373); experiment: BSK_BE3C_ITAC: BioMAP Diversity Plus: BE3C Assay for Interferon-inducible T-cell alpha chemoattractant (ITAC) Biomarker Activity (AID 2284279); conditions: primary human bronchial epithelial cells
# Summary of the method: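 ELISA read-out of I-TAC after 24 h chemical dosing of human lung primary bronchial epithelial cells; gain-of-signal fit vs DMSO baseline. Parallel SRB total-protein staining (0.1% SRB, 10% TCA fixation, 560 nm) assessed cytotoxicity.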
# [6] = read-out: Interleukin-8 (IL8), CXCL8 (gene 3576); experiment: BSK_BE3C_IL8: BioMAP Diversity Plus: BE3C Assay for Interleukin-8 (IL8) Biomarker Activity (AID 2284280); conditions: primary human bronchial epithelial cells
# Summary of the method: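 IL-8 signal gain, normalised to DMSO vehicle, was scored after a 24 h chemical exposure of primary human bronchial epithelial cells, with detection by ELISA.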
# [7] = read-out: Epidermal growth factor receptor (EGFR), EGFR (gene 1956); experiment: BSK_BE3C_EGFR: BioMAP Diversity Plus: BE3C Assay for Epidermal growth factor receptor (EGFR) Biomarker Activity (AID 2284281); conditions: primary human bronchial epithelial cells
# Summary of the method: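 Compound is added to human bronchial epithelial cells, cells incubate 24 h, then EGFR is detected by ELISA. Values reflect positive-direction fitting relative to DMSO.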
# [8] = read-out: KRT18 (gene 3875); experiment: BSK_BE3C_Keratin818: BioMAP Diversity Plus: BE3C Assay for Keratin 818 Biomarker Activity (AID 2284282); conditions: primary human bronchial epithelial cells
# Summary of the method: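 BE3C: human bronchial epithelial primary cells, 24 h exposure, Keratin 8/18 ELISA; DMSO = negative control/baseline; cytotoxicity by parallel SRB stain (0.1% SRB after 10% TCA fixation, 560 nm).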
# [9] = read-out: Plasminogen activator inhibitor-1 (PAI1), SERPINE1 (gene 5054); experiment: BSK_CASM3C_PAI1: BioMAP Diversity Plus: CASM3C Assay for Plasminogen activator inhibitor-1 (PAI1) Biomarker Activity (AID 2284284); conditions: primary human coronary artery smooth muscle cells;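 also: PAI-1 protein level measured by ELISA 24 h after dosing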
# [10] = read-out: Vascular cell adhesion molecule 1 (VCAM1), VCAM1 (gene 7412); experiment: BSK_IMphg_VCAM1: BioMAP Diversity Plus: IMphg Assay for Vascular cell adhesion molecule 1 (VCAM1) Biomarker Activity (AID 2284286); conditions: primary human endothelial cells with macrophages
# Summary of the method: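 Human venular endothelial cells co-cultured with macrophages; VCAM-1 quantified by ELISA 24 h after dosing, fitted in the positive direction against DMSO. Cytotoxicity was checked in parallel cultures by SRB total-protein staining (0.1% SRB after 10% TCA fixation, 560 nm).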
# [11] = read-out: CD40, CD40 (gene 958); experiment: BSK_IMphg_CD40: BioMAP Diversity Plus: IMphg Assay for CD40 Biomarker Activity (AID 2284288); conditions: primary human endothelial cells with macrophages
# Summary of the method: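 Venular endothelial cells co-cultured with macrophages (human primary), CD40 measured by ELISA 24 h after dosing. Positive-direction fit vs DMSO baseline; cytotoxicity tracked by SRB total-protein staining in parallel cultures.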
# [12] = read-out: E-selectin (Homo sapiens) (UniProt P16581); experiment: BSK_IMphg_ESelectin: BioMAP Diversity Plus: IMphg Assay for Eselectin Biomarker Activity (AID 2284291); conditions: primary human endothelial cells with macrophages
# Summary of the method: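 Human venular endothelial cell–macrophage co-culture, E-selectin measured by ELISA 24 h after chemical dosing. Signal fitted in the positive direction against DMSO as negative control and baseline.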
# [13] = BSK_IMphg_SRB: Viability Assessment in the BioMAP Diversity Plus: IMphg Assay (AID 2284292); conditions: primary human endothelial cells with macrophages;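 also: measured one day after compound addition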
# Summary of the method: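 Human venular endothelial cells with macrophages, 24 h after chemical dosing; total protein by 0.1% SRB staining after 10% TCA fixation, read at 560 nm. Positive-direction fitting versus DMSO baseline.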
# [14] = read-out: Macrophage colony-stimulating factor (MCSF), CSF1 (gene 1435); experiment: BSK_IMphg_MCSF: BioMAP Diversity Plus: IMphg Assay for Macrophage colony-stimulating factor (MCSF) Biomarker Activity (AID 2284293); conditions: primary human endothelial cells with macrophages
# Summary of the method: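 Co-culture of human venular endothelial cells and macrophages, 24 hours of chemical exposure. M-CSF quantified by ELISA, with parallel SRB total-protein staining for cytotoxicity; activity fitted relative to DMSO.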
# [15] = read-out: Interleukin-10 (IL10), IL10 (gene 3586); experiment: BSK_IMphg_IL10: BioMAP Diversity Plus: IMphg Assay for Interleukin-10 (IL10) Biomarker Activity (AID 2284294); conditions: primary human endothelial cells with macrophages
# Summary of the method: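 Human venular endothelial cells cocultured with macrophages, dosed 24 h; IL-10 measured by ELISA, activity relative to DMSO. Cytotoxicity assessed in parallel cultures by sulforhodamine B total-protein staining.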
# [16] = BSK_IMphg_SRB.Mphg: Macrophage Viability Assessment in the BioMAP Diversity Plus: IMphg Assay (AID 2284295); conditions: primary human endothelial cells with macrophages
# Summary of the method: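 Venular endothelial cells co-cultured with macrophages, read 24 h after dosing. Total protein measured by 0.1% SRB staining after 10% TCA fixation, absorbance at 560 nm. Fitted in positive direction against DMSO baseline.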
# [17] = read-out: Thrombomodulin, THBD (gene 7056); experiment: BSK_LPS_Thrombomodulin: BioMAP Diversity Plus: LPS Assay for Thrombomodulin Biomarker Activity (AID 2284296); conditions: primary human HUVEC with PBMC
# Summary of the method: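 Human umbilical vein endothelial cells co-cultured with PBMC and stimulated with LPS; cell-surface thrombomodulin measured by ELISA 24 hours after compound. Gain or loss versus DMSO; cytotoxicity checked by SRB staining in parallel cultures.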
# E-selectin (Homo sapiens), sequence (P16581 whole entry, looked up): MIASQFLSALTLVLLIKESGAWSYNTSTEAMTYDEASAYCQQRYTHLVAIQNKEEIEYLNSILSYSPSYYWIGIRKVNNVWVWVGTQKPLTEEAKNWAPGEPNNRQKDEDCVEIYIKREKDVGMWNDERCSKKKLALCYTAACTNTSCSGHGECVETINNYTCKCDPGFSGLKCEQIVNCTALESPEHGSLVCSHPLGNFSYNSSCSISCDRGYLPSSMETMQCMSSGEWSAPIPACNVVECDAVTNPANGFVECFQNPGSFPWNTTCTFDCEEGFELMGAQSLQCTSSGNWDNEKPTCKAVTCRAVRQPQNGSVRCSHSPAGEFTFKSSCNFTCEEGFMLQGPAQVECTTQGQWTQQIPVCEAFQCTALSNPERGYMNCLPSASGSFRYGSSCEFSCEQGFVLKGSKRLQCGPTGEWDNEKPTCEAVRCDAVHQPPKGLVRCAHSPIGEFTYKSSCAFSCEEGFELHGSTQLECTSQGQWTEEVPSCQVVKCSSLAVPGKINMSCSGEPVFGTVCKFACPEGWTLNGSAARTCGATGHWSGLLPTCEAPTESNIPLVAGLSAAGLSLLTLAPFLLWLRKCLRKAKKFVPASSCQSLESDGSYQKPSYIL
smiles,measurement,setting,value
CN(CCO)S(=O)(=O)C(F)(F)C(F)(F)C(F)(F)C(F)(F)C(F)(F)C(F)(F)C(F)(F)C(F)(F)F,outcome,[1],inactive
same,outcome,[2],inactive
same,outcome,[3],inactive
same,outcome,[4],inactive
same,outcome,[5],inactive
same,outcome,[6],inactive
same,outcome,[7],inactive
same,outcome,[8],inactive
same,outcome,[9],inactive
same,outcome,[10],inactive
same,outcome,[11],inactive
same,outcome,[12],inactive
same,outcome,[13],inactive
same,outcome,[14],inactive
same,outcome,[15],inactive
same,outcome,[16],inactive
same,outcome,[17],inactive
O=S(=O)(O)C(F)(F)C(F)(F)C(F)(F)C(F)(F)C(F)(F)C(F)(F)C(F)(F)C(F)(F)C(F)(F)C(F)(F)F,outcome,[1],inactive
same,outcome,[2],inactive
same,AC50,[3],12.2 µM (active)
same,outcome,[3],inactive
same,outcome,[4],inactive
same,AC50,[5],21.8 µM (active)
same,outcome,[5],inactive
same,outcome,[6],inactive
same,outcome,[7],inactive
same,AC50,[8],21 µM (active) and 18 µM (active)
same,outcome,[9],inactive
same,outcome,[10],inactive
same,AC50,[11],10.6 µM (active) and 6.06 µM (active)
same,outcome,[12],inactive
same,outcome,[13],inactive
same,outcome,[14],inactive
same,AC50,[15],13.3 µM (active)
same,outcome,[15],inactive
same,AC50,[16],668 nM (active)
same,outcome,[16],inactive
same,outcome,[17],inactive
Oc1c(Cl)cc(Cl)cc1Sc1cc(Cl)cc(Cl)c1O,AC50,[4],5.56 µM (active) and 6.58 µM (active)
same,AC50,[5],3.3 µM (active) and 3.57 µM (active)
same,AC50,[6],11.7 µM (active) and 11.1 µM (active)
same,AC50,[7],4.89 µM (active) and 4.9 µM (active)
same,AC50,[8],9.64 µM (active) and 7.03 µM (active)
same,AC50,[9],18.3 µM (active)
same,outcome,[9],inactive
same,outcome,[17],inactive
O=C(O)C(F)(F)OC(F)(F)C(F)(F)OC(F)(F)C(F)(F)OC(F)(F)C(F)(F)C(F)(F)C(F)(F)F,AC50,[1],14.6 µM (active)
same,outcome,[1],inactive
same,AC50,[2],11.2 µM (active) and 8.88 µM (active)
same,AC50,[3],54.2 µM (active) and 7.06 µM (active)
same,AC50,[4],6.39 µM (active) and 5.8 µM (active)
same,AC50,[5],5.77 µM (active) and 5.71 µM (active)
same,AC50,[6],6.28 µM (active) and 6.03 µM (active)
same,outcome,[7],inactive
same,AC50,[8],3.28 µM (active) and 2.7 µM (active)
same,outcome,[9],inactive
same,AC50,[10],51.8 µM (active) and 48.8 µM (active)
same,AC50,[11],42.4 µM (active) and 40.9 µM (active)
same,AC50,[12],40.8 µM (active) and 31.9 µM (active)
same,AC50,[13],53.4 µM (active) and 51.8 µM (active)
same,outcome,[14],inactive
same,AC50,[15],53.4 µM (active) and 56.3 µM (active)
same,AC50,[16],42.9 µM (active) and 45.1 µM (active)
same,AC50,[17],45.8 µM (active) and 44.1 µM (active)
CN(Cc1cnc2nc(N)nc(N)c2n1)c1ccc(C(=O)N[C@@H](CCC(=O)O)C(=O)O)cc1,outcome,[1],inactive
same,outcome,[2],inactive
same,outcome,[3],inactive
same,outcome,[4],inactive
same,outcome,[5],inactive
same,outcome,[6],inactive
same,outcome,[7],inactive
same,outcome,[8],inactive
same,outcome,[9],inactive
same,outcome,[10],inactive
same,outcome,[11],inactive
same,outcome,[12],inactive
same,outcome,[13],inactive
same,outcome,[14],inactive
same,outcome,[15],inactive
same,AC50,[16],3260 nM (active)
same,outcome,[16],inactive
same,outcome,[17],inactive
C=CC(=O)OCCC(F)(F)C(F)(F)C(F)(F)C(F)(F)C(F)(F)C(F)(F)C(F)(F)C(F)(F)F,outcome,[1],inactive
same,outcome,[2],inactive
same,outcome,[3],inactive
same,outcome,[4],inactive
same,outcome,[5],inactive
same,outcome,[6],inactive
same,outcome,[7],inactive
same,outcome,[8],inactive
same,outcome,[9],inactive
same,outcome,[10],inactive
same,outcome,[11],inactive
same,outcome,[12],inactive
same,outcome,[13],inactive
same,outcome,[14],inactive
same,outcome,[15],inactive
same,outcome,[16],inactive
same,AC50,[17],2.94 µM (active)
same,outcome,[17],inactive
O=C(O)CCC(F)(F)C(F)(F)C(F)(F)C(F)(F)C(F)(F)F,outcome,[1],inactive
same,outcome,[2],inactive
same,outcome,[3],inactive
same,outcome,[4],inactive
same,outcome,[5],inactive
same,outcome,[6],inactive
same,outcome,[7],inactive
same,outcome,[8],inactive
same,outcome,[9],inactive
same,outcome,[10],inactive
same,outcome,[11],inactive
same,outcome,[12],inactive
same,outcome,[13],inactive
same,outcome,[14],inactive
same,outcome,[15],inactive
same,outcome,[16],inactive
same,outcome,[17],inactive
